Laboratory results as given in PubChem BioAssay (NCI).
This is part of a sample that, as a whole, favours compounds with a hit. Of some 83,000 tested, about 20% had one in any assay.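 The test compound was applied at a single concentration to cells in 96-well plates for 48 hours, and percent growth was recorded.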 Unmarked numbers belong to inactive results. The source made the active and inactive calls. Rule for the calls: active = growth percent below 10; inactive = the rest.

Test system: HCT-15 colon
Assay: NCI-60 one-dose screen, 48 h (100 = growth as untreated, 0 = no growth, -100 = all killed)
Settings: 10 µM unless noted

Question: With `O=C(CSc1nccc(=O)[nH]1)Nc1ccc(-c2nc3ccccc3[nH]2)cc1` as the compound, how does the growth read?
Answer: Its growth is 108%.

Question: For `N[C@@H](Cc1cn(-c2ccnc3ccccc23)nn1)C(=O)O`, which growth is on record?
Answer: Its growth is 114%.

Question: How did the growth turn out when `CCOC(=O)c1c(Nc2ccccc2)nn2c(N)c(C#N)c(-c3ccc(F)cc3)nc12` was run?
Answer: The growth was 69.8%.

Question: `O=C(N/N=C/c1ccc([N+](=O)[O-])o1)c1[nH]c2ccc(Br)cc2c1-c1ccccc1` was tested. Which growth did it give?
Answer: Its growth is 9.3% (active).

Question: `CN(C)CCCNc1c2ccc(Cl)cc2nc2c1oc1ccc(Cl)cc12` was tested. Which growth did it give?
Answer: Its growth is -42.4% (active).

Question: For `Cc1c(NC(=O)CSc2nc3sc4c(c3c(=O)n2-c2ccc(Cl)cc2)CCCC4)c(=O)n(-c2ccccc2)n1C`, which growth is on record?
Answer: The growth was 93.3%.

Question: Which growth does the source give for `CC(C)(C)Nc1nc2c(OCCc3ccccc3)cccn2c1-c1ccc(Cl)cc1` here?
Answer: Its growth is 3.86% (active).

Question: How did the growth turn out when `CN(C)CCCNc1c2ccc(Cl)cc2nc2c1oc1ccccc12` was run?
Answer: Its growth is -20.6% (active).

Question: With `COc1ccccc1C(=O)CSc1nc(Nc2ccc(S(N)(=O)=O)cc2)c2ccccc2n1` as the compound, how does the growth read?
Answer: Its growth is 92.4%.

Question: With `COc1ccccc1/C=C/C=N/NC1=NC2C(S1)N(C)C(=O)N2C` (centres undefined) as the compound, how does the growth read?
Answer: Its growth is 30.4%.

Question: How did the growth turn out when `COc1cccc(N2CCN(c3ncnc4c3[nH]c3ccc(F)cc34)C[C@@H]2C)c1` was run?
Answer: The growth was 18.6%.

Question: Which growth does the source give for `O=C(CSc1nnc(-c2ccc3nc(-c4ccc(Cl)cc4)[nH]c3c2)o1)Nc1ccc(C(=O)/C=C/c2ccc(Cl)cc2)cc1` here?
Answer: The growth was 89.8%.

Question: For `Cc1nc2cnc(N)c(C#Cc3cncc(C(=O)Nc4ccc(Cl)c(C(F)(F)F)c4)c3)c2nc1C`, which growth is on record?
Answer: The growth was 52.6%.

Question: With `Cc1ccc(C(=O)Nc2cccc(C(F)(F)F)c2)cc1Nc1nc(-c2cnccn2)nc2c1cnn2C` as the compound, how does the growth read?
Answer: The growth was 81.3%.
